Compound activity (PubChem)
TSG101-PTAP inh – blocks PTAP/TSG101 interaction to inhibit HIV-1 budding; Q99816; Fluorescence polarization, FITC-PTAP peptide / Tsg101 binding; Potency, µM (series often up to 115 µM), inactives show at the top dose activity change, negative = inhibition, actives largely listed as inhibitors; 340,000 tested, under 10 active; AID 493005; active = well fitted inhibition curve with a large enough effect in the main read-out, with a control signal flat, not every such curve was filed as active; inconclusive = small, poorly fitted or top-dose-only effect, or effect the other way, or a change in a side signal; inactive = no such curve, though single readings can be large or run the other way; note: % of control where 0% means no effect
Target sequence (Q99816 whole entry, looked up): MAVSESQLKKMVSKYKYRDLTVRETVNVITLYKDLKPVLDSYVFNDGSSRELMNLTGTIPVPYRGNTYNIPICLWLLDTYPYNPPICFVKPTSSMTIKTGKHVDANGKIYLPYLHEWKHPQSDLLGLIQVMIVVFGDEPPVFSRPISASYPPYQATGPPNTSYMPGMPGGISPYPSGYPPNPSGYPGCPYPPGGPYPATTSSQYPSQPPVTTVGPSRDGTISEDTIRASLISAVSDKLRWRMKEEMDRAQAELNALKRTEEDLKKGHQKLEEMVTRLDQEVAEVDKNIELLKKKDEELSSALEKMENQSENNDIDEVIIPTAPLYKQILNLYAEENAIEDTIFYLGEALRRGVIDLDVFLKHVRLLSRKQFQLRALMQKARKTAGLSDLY
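Tsg101 binding domain (10 uM final) was mixed with compound and a FITC-labeled PTAP peptide (50 nM final) in HEPES pH 7.5 buffer with NaCl, Tween 20, EDTA and TCEP; fluorescence polarization was read after 20 min at r.t.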
RGS4 inh – human RGS4 inhibition; P49798; Transcreener GDP fluorescence polarization, RGS4-accelerated GTP hydrolysis; Potency, µM (doses to about 114 µM), for inactives: top-dose activity change, negative = inhibition, hits mostly inhibitors; 0.039% of 390,000 active; AID 504845; note: % is set by controls: 0 for no effect and ±100 for the full control effect; nearly all actives have a fitted effect of over 75% in size
Target sequence (P49798 whole entry, looked up): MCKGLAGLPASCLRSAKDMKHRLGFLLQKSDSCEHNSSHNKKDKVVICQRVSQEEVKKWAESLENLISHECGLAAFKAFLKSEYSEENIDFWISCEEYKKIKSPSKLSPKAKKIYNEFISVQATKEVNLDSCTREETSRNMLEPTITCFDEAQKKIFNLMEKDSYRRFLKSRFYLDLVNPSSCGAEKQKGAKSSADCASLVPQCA
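MLSMR compounds (23 nl, pin-transferred) preincubated 10 min at room temperature with a 500nM (2x) first reagent, then RGS4 at 900nM (2x) plus Transcreener GDP mix added; fluorescence polarization (620/688 nm) read before and after 90 min at 30 °C.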
KB-3-1 tox – kills parental KB-3-1 adenocarcinoma cells; KB-3-1 viability, CellTiter-Glo ATP luminescence, 72 h; 1.4% of 400,000 active; Potency, µM (highest dose often 46.1 µM), usual class: cytotoxic; note: % is set by controls: 0 for no effect and ±100 for the full control effect; nearly all actives have a fitted effect of over 60% in size
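KB-3-1 cells, DMEM (no phenol red) + 10% FBS; compound by pin transfer, 72 h, 37 °C. Readout: CellTiter-Glo luminescence after 10 min. Data normalized, curve-fitted.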
SW480 rerep – induces DNA re-replication in SW480 colon adenocarcinoma cells; SW480 DNA re-replication, Hoechst DNA content imaging, 48 h; Potency, µM (top dose mostly 46.1 µM), for inactives: at the highest dose re-replication activation, actives largely listed as activators; 1.8% of 340,000 active; AID 624297; note: % of control where 0% means no effect; nearly all actives have a fitted effect of over 55% in size
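Treated cells incubate 48 hr (37 C, 5% CO2), are stained 40 min with Hoechst, and nuclear fluorescence is enumerated; a rise in nuclei with high DNA signal marks re-replication.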
KB-V1 MDR tox – kills drug-selected multidrug resistant KB-V1 cells; KB-V1 MDR cells viability, CellTiter-Glo, 72 h; Potency, µM (top dose mostly 46.1 µM), actives largely listed as cytotoxic; 3.4% of 400,000 active; AID 1347076; note: % is set by controls: 0 for no effect and ±100 for the full control effect; nearly all actives have a fitted effect of over 60% in size
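Cells of the MDR subline KB-V1 are plated, dosed with compound at multiple concentrations, and incubated 72 h at 37 degrees C; CellTiter-Glo is then added and luminescence read after 10 min.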
MCF10A rereplic – DNA re-replication induction in MCF 10a cells | MCF 10A DNA re-replication, Hoechst nuclear intensity, 48 h | Potency, µM (top dose mostly 46.1 µM), inactives show top-dose activity, positive = re-replication, most hits filed as activators | 2.9% of 350,000 active | AID 624296; note: % of control where 0% means no effect; nearly all actives have a fitted effect of over 50% in size
Numbers without * were called inactive; i = inactive; ? = inconclusive; · = no result given. Hits are enriched below; roughly 6.6% of the tested compounds scored in any of these assays. Unless noted, calls come from the whole dose curve; as a rule, active = well fitted curve in the direction sought with a large enough effect; inconclusive = small, poorly fitted or top-dose-only effect, or another doubt; inactive = no such curve, though single readings can be large; an effect the other way counts as inactive or inconclusive. Potency is the fitted concentration of half-maximal effect.

SMILES	TSG101-PTAP inh	RGS4 inh	KB-3-1 tox	SW480 rerep	KB-V1 MDR tox	MCF10A rereplic
Cc1cccc(OCc2n(CC(=O)OC3CC(C)CCC3C(C)C)c3ccccc3[n+]2C)c1 (centres undefined)	0%	-18%	?	?	?	?
COc1cc(N)c(Cl)cc1C(=O)N[C@H]1CCN(CCCOc2ccc(F)cc2)C[C@@H]1OC	·	i	·	·	·	·
CCCC(=O)O[C@]1(C(=O)COC(C)=O)CC[C@H]2C3C[C@H](F)C4=CC(=O)C=CC4(C)[C@@]3(F)[C@@H](O)CC21C (some centres undefined)	·	·	·	9%	·	0%
COc1ccc(S(=O)(=O)N2N=C(C)Oc3ccccc3C2=O)cc1	-3%	-1%	4.6µM*	4µM*	3.7µM*	7.9µM*
O=C1c2[nH]nc(-c3ccccc3O)c2C(c2cccc(OCc3ccccc3)c2)N1CCCO (centres undefined)	·	-6%	i	·	i	·
O=C1c2ccccc2-c2c1c1ccccc1c(=O)n2-c1ccccc1	-2%	-28%	i	1%	i	?
COC(=O)c1ccc(OC)c(Cn2c(=O)n(-c3cccc(Cl)c3)c(=O)c3c2c2cc(C)ccc2n3C)c1	·	23%	i	·	i	·
COc1cc(OC)c(/C=N/n2c(C)nnc2C)c(OC)c1	-5%	0%	i	-120%	i	26µM*
O=C(Cn1ncc(Cl)c(Cl)c1=O)c1ccc2c(c1)OCCO2	-2%	-19%	?	?	21µM*	2.9µM*
COc1ccccc1CNS(=O)(=O)c1cc(C(=O)N(C)Cc2cccnc2)c(Cl)cc1Cl	-5%	11%	?	12%	5.2µM*	4%
CC1Cc2cc(S(=O)(=O)NCCc3ccccc3)ccc2N1C(=O)C1CC1 (centres undefined)	-9%	-17%	i	8%	i	?
Cc1ccc(C(=O)N2C(CC(=O)Nc3ccc(Cl)cc3)C(=O)NC3CCCCC32)cc1 (centres undefined)	-2%	1%	?	23µM*	?	29%
CCOCCCn1c(=N)c(C(=O)NCC2CCCO2)cc2c(=O)n3cccc(C)c3nc21 (centres undefined)	·	-1%	i	·	i	·
COc1ccc(S(=O)(=O)NCc2ccc(C(=O)N3CCN(Cc4ccccc4)CC3)cc2)cc1	-4%	42%	i	-17%	i	16%
Cc1ccc2nc(-c3cccc(SC4CCCCC4)c3)c(NC3CCCCC3)n2c1	-4%	16%	i	22%	i	11%
CN(C1CCCCC1)S(=O)(=O)c1ccc(S(=O)(=O)N(CC(=O)Nc2ccccc2)C2CC2)cc1	-13%	10%	i	3.7µM*	i	13%
OCCNCCNCc1ccccc1OCc1ccccc1	-3%	0%	i	21µM*	i	3%
CNc1nc(NCc2ccco2)c2ccccc2n1	·	·	?	·	i	·
COc1cccc(Nc2nc(NCCO)c3ccccc3n2)c1	0%	12%	?	?	?	?
Cc1cc(=O)oc2cc(OCC(=O)N/N=C/c3ccccc3O)ccc12	-3%	-37%	?	2%	i	-14%
Cc1cccc2sc(N(Cc3cccnc3)C(=O)C3COc4ccccc4O3)nc12 (centres undefined)	·	20%	·	·	·	·
COc1ccc(C(=O)c2sc3nc(C)cc(-c4cccs4)c3c2N)cc1	?	-1%	i	21µM*	i	?
O=C(NCc1ccco1)c1c[nH]c2ccc(S(=O)(=O)Nc3ccc(F)cc3F)cc2c1=O	·	-47%	i	·	i	·
CCN=C1S/C(=C\c2cn(CC)c3ccccc23)C(=O)N1CC	0%	-3%	i	15%	i	?
COc1ccc(CCNC(=O)CSc2nc(-c3ccc(F)cc3)cc(C(F)(F)F)n2)cc1OC	·	-6%	i	·	i	·
SMILES	TSG101-PTAP inh	RGS4 inh	KB-3-1 tox	SW480 rerep	KB-V1 MDR tox	MCF10A rereplic
CCn1c2ccccc2c2cc(CN3CCN(Cc4ccc(Cl)cc4)CC3)ccc21	·	-19%	·	·	·	·
CCc1cc(C(=O)c2ccc(C)cc2)c(NC(=O)CCl)s1	0%	-13%	23µM*	?	?	?
O=C(CSc1nnc(CNC(=O)C23CC4CC(CC(C4)C2)C3)n1-c1ccc(F)cc1)Nc1ccc(F)cc1	-3%	11%	i	12%	?	5%
COc1ccc(Cl)cc1NC(=O)c1cc(C)nc2c1c(C)nn2-c1ccccc1	·	7%	i	·	i	·
COc1cc(C(=O)NCCCNC(=O)c2cc(OC)c(OC)c(OC)c2)cc(OC)c1OC	1%	2%	i	-6%	i	-2%
O=C(COc1cccnc1[N+](=O)[O-])Nc1ccccc1Sc1ccccc1	-3%	16%	i	-8%	13µM*	13%
Cc1ccc2nc(SCC(=O)N3CCCc4ccccc43)nc(=O)n2c1	-4%	8%	i	-8%	18µM*	-2%
O=C(c1sc(N2CCOCC2)nc1-c1ccccc1)N1CCCCC1	-3%	-20%	i	2%	i	-3%
COCc1cc(C)n(CC(=O)NCc2ccccc2)c(=O)c1C#N	1%	-8%	i	18µM*	?	1%
Cc1cc(C(F)(F)F)nn1-c1nc(-c2ccccc2)cc(C(F)(F)F)n1	·	1%	i	·	i	·
O=C(NCC1CCCO1)c1cc([N+](=O)[O-])ccc1N1CCC(Cc2ccccc2)CC1 (centres undefined)	-6%	-39%	4.6µM*	-24%	?	13%
CCN(CC)S(=O)(=O)c1ccc(C)c(NC(=O)CNc2cccc(S(=O)(=O)N3CCOCC3)c2)c1	-1%	8%	i	-527%	i	?
Cc1ccc(N(C)C(=O)Cn2cnc3onc(-c4ccc(F)cc4)c3c2=O)cc1C	·	19%	i	·	i	·
COc1ccc(C=O)cc1OS(=O)(=O)c1ccc(NC(C)=O)cc1	-4%	-18%	i	18µM*	i	?
CNC(C)C#Cc1ccc2sc3cccc(OC)c3c(=O)c2c1 (centres undefined)	-1%	-27%	i	7.3µM*	i	?
Cc1ccc(Cl)cc1N1CCN(C(=O)c2ccc3c(Cl)c4c(nc3c2)CCCC4)CC1	·	17%	i	·	i	·
O=C(Nc1nncs1)C(Sc1ccccc1)c1ccccc1 (centres undefined)	-2%	-34%	i	-59%	21µM*	-55%
COc1ccc(N2CCN(C(=O)CCc3c(C)nc4c(-c5ccccc5)c(C)nn4c3C)CC2)cc1	·	-21%	i	·	?	·
COc1cccc(C2=CC(c3ccc(OC)c(OC)c3OC)n3nnnc3N2)c1 (centres undefined)	-3%	-7%	i	-4%	i	2%
CCN(CC)C(=O)CSc1nnc(-n2nc(C)cc2C)c2ccccc12	·	15%	i	-9%	13µM*	-6%
